These results are taken from PubChem BioAssay.

A number with no mark means an inactive call. No rule for the calls is given here.

For orientation: inhibition means the change of the read-out against control, counted positive when it falls.

The target in this assay is Pantothenate synthetase (Mycobacterium tuberculosis (strain ATCC 25618 / H37Rv)) (UniProt P9WIL5). Put plainly: Coupled enzyme confirmation of inhibitors against recombinant Mtb PanC (AID 375).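 Also: 0% = full reaction with vehicle and 100% = no enzyme background.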 As to conditions: coupled enzyme assay; at 10 µM, hits give high values.
Pantothenate synthetase (Mycobacterium tuberculosis (strain ATCC 25618 / H37Rv)), sequence (P9WIL5 whole entry, looked up): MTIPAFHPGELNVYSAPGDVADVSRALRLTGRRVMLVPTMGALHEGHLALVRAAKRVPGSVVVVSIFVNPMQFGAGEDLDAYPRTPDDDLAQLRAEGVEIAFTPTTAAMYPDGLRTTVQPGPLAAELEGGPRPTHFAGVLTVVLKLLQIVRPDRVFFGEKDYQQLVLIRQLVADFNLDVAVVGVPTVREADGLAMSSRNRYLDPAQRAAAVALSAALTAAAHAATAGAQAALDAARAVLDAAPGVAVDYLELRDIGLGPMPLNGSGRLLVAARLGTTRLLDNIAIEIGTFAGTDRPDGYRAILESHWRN
For the compound `CCNC(=O)CC(=O)Nc1ccccc1C(=O)O`, the inhibition is 0%.
The result for `CCOc1cc(-c2nc(-c3ccccc3OC)no2)cc(OCC)c1OCC` reads 12%.
The result for `COC(=O)[C@H](C)NC(=O)Nc1cccc(C(F)(F)F)c1` reads 0%; that for `O=C(CSc1nnc(-c2ccncc2)n1-c1ccc(F)cc1)NC(=O)NCc1ccco1`, 0%.
The result for `COC(=O)COc1ccc(S(=O)(=O)NCCC2=CCCCC2)cc1` reads 2%; that for `CCc1nnc(NC(=O)CSc2nnc(-c3cc4ccccc4cc3O)n2CC)s1`, 6%.
As for `COc1cc(S(=O)(=O)N2CCOCC2)ccc1NC(=O)COC(=O)C12CC3CC(CC(C3)C1)C2`, the inhibition is 1%.
With `COc1ccccc1OCC(=O)N1CCNC1=O` the figure was 0%; with `Cc1cccc(CS(=O)(=O)Cc2ccc(C(=O)NCC3CCCO3)o2)c1` (centres undefined), 0%; with `c1ccc(-c2cn3cccnc3n2)cc1`, 0%.
The result for `Cc1cccc(NC(=O)CCN2CCN(C/C=C/c3ccccc3)CC2)c1` reads 0%; that for `COc1ccc(-n2c(=O)c3c4c(sc3n3c(C)nnc23)CCCC4)cc1`, 3%.
The result for `CCOC(=O)CSC1=C(C#N)C(c2ccc(C)cc2)C(C(=O)OC)C(=O)N1` (centres undefined) reads 0%.
For the compound `CCOC(=O)C1=C(C)Nc2ncnn2C1c1ccccc1F` (centres undefined), the inhibition was 6%.
For the compound `O=C(Nc1c(C(=O)NCc2ccco2)cnn1-c1ccccc1)c1ccc(F)cc1`, the inhibition was 2%.
The result for `N#CCc1ccc(NC(=O)Nc2cccc(Cl)c2)cc1` reads 0%; that for `COc1cc2nc(N3CCN(C(=O)c4ccco4)CC3)nc(N)c2cc1OC`, 2%; that for `CCN(C(=O)COC(=O)c1cc(C)n(-c2ccc(F)cc2)c1C)C1CCS(=O)(=O)C1` (centres undefined), 1%.
With `COc1ccccc1C(=O)N1CCNC(=O)C1CC(=O)Nc1ccc(Cl)cc1` (centres undefined) the figure was 0%; with `CC(C)(C)N=C1NC(=NC(C)(C)C)c2ccccc21`, 0%; with `CCN(CCCNC(=O)C1CCN(S(=O)(=O)c2cccc3nonc23)CC1)Cc1ccccc1`, 6%.
For the compound `Cc1ccc(NC(=O)c2ccccc2O)cc1`, the inhibition is 1%.
The result for `Cc1ccc2c(c1C)NC(C(=O)O)C1CC=CC21` (centres undefined) reads 0%.
With `COC(=O)C1=C(C)NC(C)=C(C(=O)OC)C1C(=O)OC1CCCCC1=O` (centres undefined) the figure was 0%; with `CCn1c(SCC(=O)Nc2nccs2)nnc1-c1ccncc1`, 4%; with `O=C(CCn1c(=O)oc2ccccc21)N1CCN(c2ccccc2Cl)CC1`, 0%.
With `CCN(C(=O)c1c(OC)cccc1OC)c1nnc(-c2cccnc2)s1`, the inhibition was 0%.
With `O=C(NCc1ccccc1)C1CCN(S(=O)(=O)N2CCCCCC2)CC1`, the inhibition was 2%.
The result for `CCCCN1C(=O)C2C(C(=O)Nc3cccc(OC)c3)C3C=CC2(O3)C1C(=O)NC1CCCCC1C` (centres undefined) reads 0%.
Consider `CN(C)CCCN1c2ccccc2CCc2ccc(Cl)cc21`, for which the inhibition was 1%.
With `Cc1cccc2cc(CN(Cc3nnnn3Cc3ccccc3)C3CCCC3)c(=O)[nH]c12` the figure was 0%; with `CSc1nsc(SCC(=O)N2CCc3ccccc32)n1`, 8%.
The result for `Cc1ccc(S(=O)(=O)C2(C(=O)Nc3cccnc3)CC2)cc1` reads 1%.
The result for `CN(C)S(=O)(=O)c1ccc(/C(O)=C2/C(=O)C(=O)N(CCN3CCCCC3)C2c2cccnc2)cc1` (centres undefined) reads 0%; that for `Cc1ccc(NC(=O)c2ccco2)cc1NC(=O)CSc1nnc(-c2cccs2)n1C`, 3%.
For `O=C1CC(c2cccnc2)c2cc3c(cc2N1)OCO3` (centres undefined), the inhibition is 0%.
With `O=C(CCCN1CC=C(n2c(=O)[nH]c3ccccc32)CC1)c1ccc(F)cc1`, the inhibition is 0%.
On to `O=C(c1ccc(S(=O)(=O)N2CCOCC2)cc1)N1CCc2ccccc2C1`, for which the inhibition was 0%.
As to `OCCNCC(O)Cn1ccc2ccccc21` (centres undefined), the inhibition was 2%.
